Reference: the supplement of paper PMC10849652
About 8,800 targets were measured; listed, in parts, are those with a hit and a random draw of the rest. About 0.5% of all pairs of compound and target were hits.

Legend:
Experiment in all cases: log2 fold change, soluble protein after heating vs DMSO (PISA); higher = thermal stabilisation; K562 lysate, 10 uM; active = over 0.2 and 3.5 SD of the protein, either way, in both replicates (recomputed)
ibrutinib = compound: C=CC(=O)N1CCC[C@@H](n2nc(-c3ccc(Oc4ccccc4)cc3)c3c(N)ncnc32)C1 [ibrutinib]
Method in brief: (§1)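 Values give the log-two fold change in thermal stability against solvent controls, from duplicates. Crude K562 extract at 1 mg/mL protein, made by dounce homogenisation in PBS pH 7.4 with 1 mM MgCl2, was treated with 10 μM compound for 30 min. After 3 min heating across 48°C-58°C, aliquots were pooled, adjusted to 0.5% NP-40 at 4°C and centrifuged at 21,000xg for 90 min. The supernatant was measured by TMTpro 16plex LC-MS/MS with channel sums equalised.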

[1] = compound: CC(=O)c1cnc2ccc(-c3cc(Cl)c(O)c(Cl)c3)nc2c1N[C@H]1CC[C@H](CN(C)C)CC1
Method in brief: as §1

ralimetinib = compound: CC(C)(C)Cn1c(N)nc2ccc(-c3[nH]c(C(C)(C)C)nc3-c3ccc(F)cc3)nc21 [ralimetinib]
Method in brief: as §1

[2] = compound: CC(C)(O)CC(=O)NCCn1ccc2ncnc(Nc3ccc(Oc4cccc(C(F)(F)F)c4)c(Cl)c3)c21
Method in brief: as §1

[3] = compound: CC(C)C1=C2N=C(C=C(N2N=C1)NCC3=CC=CC=C3)NCCCCCCN
Method in brief: as §1

[4] = compound: CC1=C(C(CC(=O)N1)C2=CC=C(C=C2)C(F)(F)F)C(=O)NC3=C(C=C4C(=C3)C=NN4)F
Method in brief: as §1

[5] = compound: CC1=C(C2=C(C=C1)C(=O)C3=CC=CC=C3N2CCCN)C
Method in brief: as §1

[6] = compound: CC1=C(C=C(C=C1)NC(=O)C2=CC(=CC=C2)C(C)(C)C#N)NC3=CC4=C(C=C3)N=CN(C4=O)C
Method in brief: as §1

[7] = compound: CC1=C(C=C(C=C1)NC(=O)C2=CC(=CC=C2)N(C)C)NC(=O)C3=CC=C(C=C3)O
Method in brief: as §1

[8] = compound: CC1=CC=C(C=C1)SC2=C3C=C(SC3=CN=C2)C(=O)N
Method in brief: as §1

Measured: log2 fold change

ADAMTS5 (UniProt Q9UNA0)
inactive: ibrutinib 0.032 | [1] -0.057 | ralimetinib -0.016 | [2] -0.186 | [3] -0.011 | [4] 0.008 | [5] -0.067 | [6] 0.093 | [7] -0.031 | [8] -0.076

ABHD17B (UniProt Q5VST6)
inactive: ibrutinib 0.067 | [1] -0.031 | ralimetinib -0.053 | [2] -0.037 | [3] -0.036 | [4] -0.076 | [5] 0.001 | [6] 0.013 | [7] 0.127 | [8] 0.018

ACBD6 (UniProt Q9BR61)
inactive: ibrutinib 0.007 | [1] 0.038 | ralimetinib 0.012 | [2] -0.039 | [3] 0.002 | [4] 0.034 | [5] 0.001 | [6] 0.062 | [7] 0.027 | [8] -0.057

AFF4 (UniProt Q9UHB7)
inactive: ibrutinib 0.172 | [1] -0.009 | ralimetinib -0.049 | [2] 0.033 | [3] -0.008 | [4] -0.028 | [5] -0.047 | [6] 0.009 | [7] 0.002 | [8] 0.024

ALDH1L2 (UniProt Q3SY69)
Chain of UniProt Q3SY69 (Q3SY69 whole entry, looked up): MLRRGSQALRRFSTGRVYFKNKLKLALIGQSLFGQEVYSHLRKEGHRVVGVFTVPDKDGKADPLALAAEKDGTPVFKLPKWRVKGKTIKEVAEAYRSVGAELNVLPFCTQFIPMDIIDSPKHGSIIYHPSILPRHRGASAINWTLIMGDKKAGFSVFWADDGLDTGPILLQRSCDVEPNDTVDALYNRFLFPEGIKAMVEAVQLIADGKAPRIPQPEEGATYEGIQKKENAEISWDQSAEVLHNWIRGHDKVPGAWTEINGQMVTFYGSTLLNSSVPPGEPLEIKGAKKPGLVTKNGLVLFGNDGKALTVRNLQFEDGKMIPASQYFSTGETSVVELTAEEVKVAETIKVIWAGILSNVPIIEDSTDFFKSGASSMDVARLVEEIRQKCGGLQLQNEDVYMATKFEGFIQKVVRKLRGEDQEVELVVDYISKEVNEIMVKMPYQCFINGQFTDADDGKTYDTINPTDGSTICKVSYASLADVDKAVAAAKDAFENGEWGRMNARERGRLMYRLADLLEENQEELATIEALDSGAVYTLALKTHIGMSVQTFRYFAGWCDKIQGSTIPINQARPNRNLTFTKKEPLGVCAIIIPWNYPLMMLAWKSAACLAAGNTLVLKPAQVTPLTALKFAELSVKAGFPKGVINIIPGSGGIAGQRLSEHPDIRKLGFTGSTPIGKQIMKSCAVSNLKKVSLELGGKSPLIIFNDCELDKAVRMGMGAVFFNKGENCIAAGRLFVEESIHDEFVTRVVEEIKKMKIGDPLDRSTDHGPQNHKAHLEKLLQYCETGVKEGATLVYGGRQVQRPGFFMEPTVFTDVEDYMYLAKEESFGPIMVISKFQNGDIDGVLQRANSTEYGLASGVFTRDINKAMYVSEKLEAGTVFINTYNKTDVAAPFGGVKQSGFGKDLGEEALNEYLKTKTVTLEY
inactive: ibrutinib 0.033 | [1] 0.034 | ralimetinib 0.024 | [2] -0.038 | [3] 0.006 | [4] 0.029 | [5] -0.022 | [6] -0.028 | [7] -0.006 | [8] 0.016

ADAR isoform 4 (UniProt P55265)
inactive: ibrutinib 0.152 | [1] -0.025 | ralimetinib 0.029 | [2] -0.019 | [3] -0.03 | [4] 0.018 | [5] 0.016 | [6] -0.002 | [7] 0.015 | [8] -0.021

ALDH5A1 isoform 2 (UniProt P51649)
inactive: ibrutinib 0.041 | [1] 0.018 | ralimetinib -0.015 | [2] 0.001 | [3] -0.019 | [4] -0.01 | [5] 0.001 | [6] 0.021 | [7] -0.022 | [8] 0.011

ADK (UniProt P55263)
inactive: ibrutinib -0.028 | [1] 0.107 | ralimetinib 0.313 | [2] -0.027 | [3] -0.05 | [4] -0.073 | [5] -0.059 | [6] -0.007 | [7] -0.008 | [8] -0.005

AMDHD2 isoform 3 (UniProt Q9Y303)
Chain of UniProt Q9Y303 (Q9Y303 whole entry, looked up): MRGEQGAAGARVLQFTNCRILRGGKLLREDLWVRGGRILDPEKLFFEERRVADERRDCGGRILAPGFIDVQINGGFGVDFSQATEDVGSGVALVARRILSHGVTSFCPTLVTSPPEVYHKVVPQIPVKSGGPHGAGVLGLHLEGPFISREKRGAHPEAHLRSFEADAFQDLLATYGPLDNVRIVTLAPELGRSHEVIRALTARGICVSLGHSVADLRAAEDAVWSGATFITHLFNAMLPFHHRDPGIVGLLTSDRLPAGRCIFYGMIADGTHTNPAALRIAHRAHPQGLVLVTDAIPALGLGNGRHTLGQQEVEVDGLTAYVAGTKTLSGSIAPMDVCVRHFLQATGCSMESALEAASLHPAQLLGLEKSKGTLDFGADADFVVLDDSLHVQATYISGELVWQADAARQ
inactive: ibrutinib 0.032 | [1] 0.006 | ralimetinib -0.059 | [2] -0.025 | [3] -0.011 | [4] 0.009 | [5] 0.013 | [6] -0.015 | [7] -0.017 | [8] -0.017

ACAA1 (UniProt P09110)
inactive: ibrutinib 0.046 | [1] -0.012 | ralimetinib -0.054 | [2] -0.003 | [3] 0 | [4] -0.02 | [5] -0.016 | [6] 0.044 | [7] 0.001 | [8] -0.007

ARL8A (UniProt Q96BM9)
Chain of UniProt Q96BM9 (Q96BM9 whole entry, looked up): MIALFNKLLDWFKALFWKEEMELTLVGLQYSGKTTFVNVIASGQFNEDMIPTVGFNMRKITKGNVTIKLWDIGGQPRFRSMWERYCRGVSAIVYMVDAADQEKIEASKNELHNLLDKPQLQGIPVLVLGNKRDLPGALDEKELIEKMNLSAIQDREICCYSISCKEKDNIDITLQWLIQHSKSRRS
inactive: ibrutinib -0.141 | [1] 0.119 | ralimetinib -0.101 | [2] -0.102 | [3] 0.11 | [4] 0.135 | [5] -0.049 | [6] -0.143 | [7] -0.022 | [8] 0

ALDH1A1 (UniProt P00352)
active: [5] 0.26
inactive: ibrutinib 0.092 | [1] 0.019 | ralimetinib 0.037 | [2] 0.037 | [3] -0.029 | [4] 0 | [6] -0.005 | [7] 0.028 | [8] 0.011

ABHD16A (UniProt O95870)
inactive: ibrutinib -0.01 | [1] 0.004 | ralimetinib 0.029 | [2] 0.018 | [3] 0.027 | [4] -0.022 | [5] 0.03 | [6] -0.031 | [7] -0.077 | [8] -0.011

ACAT1 (UniProt P24752)
Chain of UniProt P24752 (P24752 whole entry, looked up): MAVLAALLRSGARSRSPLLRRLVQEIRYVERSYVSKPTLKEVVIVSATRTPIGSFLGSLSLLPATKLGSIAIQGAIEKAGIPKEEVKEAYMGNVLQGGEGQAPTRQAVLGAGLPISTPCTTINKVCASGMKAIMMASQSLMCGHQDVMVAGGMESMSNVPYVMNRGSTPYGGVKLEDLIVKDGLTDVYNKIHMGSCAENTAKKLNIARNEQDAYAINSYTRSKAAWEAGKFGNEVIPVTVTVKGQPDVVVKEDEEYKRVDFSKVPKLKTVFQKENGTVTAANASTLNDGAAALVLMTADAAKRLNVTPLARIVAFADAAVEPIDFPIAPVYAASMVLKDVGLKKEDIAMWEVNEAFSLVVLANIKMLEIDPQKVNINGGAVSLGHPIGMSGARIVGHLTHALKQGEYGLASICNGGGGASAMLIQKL
inactive: ibrutinib 0.002 | [1] 0.005 | ralimetinib 0.003 | [2] 0.002 | [3] -0.002 | [4] 0.001 | [5] 0.034 | [6] -0.013 | [7] -0.007 | [8] 0.015

ACADS (UniProt P16219)
inactive: ibrutinib -0.006 | [1] 0.031 | ralimetinib 0.004 | [2] -0.026 | [3] -0.002 | [4] -0.041 | [5] -0.022 | [6] 0.004 | [7] -0.027 | [8] 0.018

ACSL4 (UniProt O60488)
inactive: ibrutinib 0.035 | [1] -0.012 | ralimetinib 0.051 | [2] -0.022 | [3] -0.015 | [4] 0.027 | [5] -0.079 | [6] -0.044 | [7] 0.052 | [8] 0.021

AARS2 (UniProt Q5JTZ9)
inactive: ibrutinib 0 | [1] -0.052 | ralimetinib 0.025 | [2] -0.018 | [3] 0.029 | [4] 0.009 | [5] 0.02 | [6] -0.006 | [7] 0.035 | [8] -0.03

ANP32A (UniProt P39687)
inactive: ibrutinib 0.003 | [1] -0.003 | ralimetinib 0.002 | [2] 0.188 | [3] -0.041 | [4] -0.029 | [5] 0.079 | [6] -0.025 | [7] -0.046 | [8] -0.018

AMD1 (UniProt P17707)
inactive: ibrutinib -0.031 | ralimetinib -0.02 | [2] -0.013 | [3] -0.054 | [4] 0.019 | [5] -0.015 | [6] 0.155 | [7] -0.023 | [8] -0.119
active: [1] 0.464

AKT2 (UniProt P31751)
inactive: ibrutinib -0.016 | [1] 0.006 | ralimetinib 0.026 | [2] 0.006 | [3] -0.006 | [4] 0.011 | [5] 0.007 | [6] 0.005 | [7] -0.004 | [8] -0.044

ANP32E isoform 3 (UniProt Q9BTT0)
inactive: ibrutinib -0.065

ARMC6 (UniProt Q6NXE6)
inactive: ibrutinib 0.023 | [1] 0.005 | ralimetinib 0.007 | [2] -0.005 | [3] 0.002 | [4] -0.013 | [5] 0.001 | [6] -0.011 | [7] 0.016 | [8] 0

AP3D1 isoform 5 (UniProt O14617)
Chain of UniProt O14617 (O14617 whole entry, looked up): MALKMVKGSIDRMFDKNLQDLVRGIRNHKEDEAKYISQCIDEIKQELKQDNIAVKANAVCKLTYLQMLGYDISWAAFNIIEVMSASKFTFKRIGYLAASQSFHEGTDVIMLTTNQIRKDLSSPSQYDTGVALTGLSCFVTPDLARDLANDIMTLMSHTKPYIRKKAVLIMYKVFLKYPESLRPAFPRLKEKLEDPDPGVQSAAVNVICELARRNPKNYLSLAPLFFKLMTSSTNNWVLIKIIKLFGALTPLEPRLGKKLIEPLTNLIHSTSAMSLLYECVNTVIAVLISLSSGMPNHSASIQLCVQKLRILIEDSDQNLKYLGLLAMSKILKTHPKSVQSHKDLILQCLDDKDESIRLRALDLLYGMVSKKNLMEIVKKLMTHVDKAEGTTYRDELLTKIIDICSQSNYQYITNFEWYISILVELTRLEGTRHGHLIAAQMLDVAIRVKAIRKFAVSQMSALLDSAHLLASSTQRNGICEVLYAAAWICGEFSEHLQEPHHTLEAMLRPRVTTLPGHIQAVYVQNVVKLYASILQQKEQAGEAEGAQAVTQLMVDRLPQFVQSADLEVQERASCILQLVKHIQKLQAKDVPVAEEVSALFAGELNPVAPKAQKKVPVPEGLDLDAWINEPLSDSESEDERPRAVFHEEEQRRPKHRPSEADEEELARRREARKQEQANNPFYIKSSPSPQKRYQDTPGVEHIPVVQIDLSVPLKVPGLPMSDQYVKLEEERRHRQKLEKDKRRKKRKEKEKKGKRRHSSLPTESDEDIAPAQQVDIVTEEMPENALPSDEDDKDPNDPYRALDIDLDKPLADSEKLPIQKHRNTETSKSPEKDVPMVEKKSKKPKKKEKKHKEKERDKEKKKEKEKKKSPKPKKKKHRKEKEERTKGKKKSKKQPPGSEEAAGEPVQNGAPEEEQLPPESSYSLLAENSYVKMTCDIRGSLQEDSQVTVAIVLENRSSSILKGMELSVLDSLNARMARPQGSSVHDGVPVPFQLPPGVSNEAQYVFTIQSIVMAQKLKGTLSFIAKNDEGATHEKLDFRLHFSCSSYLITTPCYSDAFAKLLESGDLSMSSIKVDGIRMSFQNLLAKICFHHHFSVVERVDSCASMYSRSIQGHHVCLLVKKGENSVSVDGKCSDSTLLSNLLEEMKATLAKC
inactive: ibrutinib 0.033 | [1] -0.012 | ralimetinib 0.028 | [2] -0.012 | [3] -0.007 | [4] -0.014 | [5] -0.024 | [6] 0.011 | [7] 0.01 | [8] 0.006

ARFGAP1 (UniProt Q8N6T3)
inactive: ibrutinib -0.118 | [1] 0.06 | ralimetinib -0.018 | [2] -0.203 | [3] 0.019 | [4] 0.408 | [5] 0.136 | [6] -0.062 | [7] 0.061 | [8] -0.045

ANXA2 (UniProt H0YL33)
inactive: ibrutinib 0.235 | [1] -0.167 | ralimetinib -0.076 | [2] 0.129 | [3] -0.353 | [4] 0.033 | [5] 0.025 | [6] -0.211 | [7] 0.005 | [8] -0.144

ANKRD27 (UniProt Q96NW4)
Chain of UniProt Q96NW4 (Q96NW4 whole entry, looked up): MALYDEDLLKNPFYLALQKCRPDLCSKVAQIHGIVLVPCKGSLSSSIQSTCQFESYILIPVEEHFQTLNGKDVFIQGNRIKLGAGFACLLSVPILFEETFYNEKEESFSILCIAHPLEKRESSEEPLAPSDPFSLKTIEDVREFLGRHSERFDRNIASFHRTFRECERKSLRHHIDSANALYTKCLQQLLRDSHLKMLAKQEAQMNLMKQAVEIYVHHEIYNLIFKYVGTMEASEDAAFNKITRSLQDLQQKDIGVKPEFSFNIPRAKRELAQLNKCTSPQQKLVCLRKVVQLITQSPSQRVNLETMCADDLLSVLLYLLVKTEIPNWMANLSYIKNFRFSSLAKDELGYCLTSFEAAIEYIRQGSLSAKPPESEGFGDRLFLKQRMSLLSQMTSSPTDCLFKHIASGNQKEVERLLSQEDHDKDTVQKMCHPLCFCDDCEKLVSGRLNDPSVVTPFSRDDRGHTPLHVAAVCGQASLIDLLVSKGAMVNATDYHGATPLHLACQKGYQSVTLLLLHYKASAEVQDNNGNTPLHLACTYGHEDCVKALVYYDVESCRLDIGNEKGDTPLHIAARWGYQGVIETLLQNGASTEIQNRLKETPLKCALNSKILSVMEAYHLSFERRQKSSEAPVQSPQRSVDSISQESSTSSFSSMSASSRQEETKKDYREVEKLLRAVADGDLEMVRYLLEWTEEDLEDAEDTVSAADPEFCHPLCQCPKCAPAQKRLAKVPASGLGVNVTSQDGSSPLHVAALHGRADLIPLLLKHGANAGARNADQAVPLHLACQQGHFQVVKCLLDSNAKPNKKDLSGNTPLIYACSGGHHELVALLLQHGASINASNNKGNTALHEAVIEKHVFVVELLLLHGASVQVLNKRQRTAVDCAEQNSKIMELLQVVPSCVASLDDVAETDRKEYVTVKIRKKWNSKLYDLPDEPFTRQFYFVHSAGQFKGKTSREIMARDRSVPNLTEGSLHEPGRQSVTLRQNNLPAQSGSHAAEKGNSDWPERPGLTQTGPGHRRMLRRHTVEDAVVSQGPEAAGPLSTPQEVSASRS
inactive: ibrutinib 0.016 | [1] -0.003 | ralimetinib -0.028 | [2] -0.009 | [3] 0.032 | [4] 0.033 | [5] -0.014 | [6] 0.089 | [7] 0.013 | [8] -0.102

AGTPBP1 (UniProt Q9UPW5)
inactive: ibrutinib -0.255 | [1] 0.001 | ralimetinib 0.013 | [2] -0.058 | [3] 0.008 | [4] -0.026 | [5] 0.051 | [6] 0.077 | [7] 0.005 | [8] 0.012

ANXA11 (UniProt P50995)
inactive: ibrutinib -0.005 | [1] -0.027 | ralimetinib -0.002 | [2] 0.057 | [3] 0.034 | [4] -0.031 | [5] 0.023 | [6] -0.041 | [7] 0.01 | [8] 0

ACOX1 isoform 2 (UniProt Q15067)
Chain of UniProt Q15067 (Q15067 whole entry, looked up): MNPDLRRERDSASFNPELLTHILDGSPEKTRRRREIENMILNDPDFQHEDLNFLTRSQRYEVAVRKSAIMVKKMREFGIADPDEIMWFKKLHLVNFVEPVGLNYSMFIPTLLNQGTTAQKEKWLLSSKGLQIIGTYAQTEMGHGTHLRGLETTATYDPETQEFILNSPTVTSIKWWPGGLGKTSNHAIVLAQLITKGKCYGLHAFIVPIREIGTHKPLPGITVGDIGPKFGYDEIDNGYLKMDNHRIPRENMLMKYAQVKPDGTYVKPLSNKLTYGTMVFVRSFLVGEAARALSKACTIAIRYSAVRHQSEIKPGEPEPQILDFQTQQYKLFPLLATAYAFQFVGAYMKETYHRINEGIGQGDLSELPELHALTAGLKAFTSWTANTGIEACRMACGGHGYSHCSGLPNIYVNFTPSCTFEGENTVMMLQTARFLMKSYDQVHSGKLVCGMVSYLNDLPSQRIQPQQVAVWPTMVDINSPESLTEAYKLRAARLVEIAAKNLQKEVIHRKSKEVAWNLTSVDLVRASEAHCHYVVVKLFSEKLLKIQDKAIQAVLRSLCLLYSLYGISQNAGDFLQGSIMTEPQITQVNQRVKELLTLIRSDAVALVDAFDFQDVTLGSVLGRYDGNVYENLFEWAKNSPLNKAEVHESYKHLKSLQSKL
inactive: ibrutinib 0.036 | [1] 0.052 | ralimetinib 0.098 | [2] -0.044 | [3] -0.013 | [4] -0.016 | [5] -0.043 | [6] 0.001 | [7] -0.026 | [8] -0.024

ABL2 (UniProt P42684)
inactive: [1] 0.078 | ralimetinib 0.005 | [2] 0.002 | [3] 0.002 | [4] -0.057 | [5] -0.112 | [6] 0.154 | [7] 0.093 | [8] -0.046
active: ibrutinib 0.586
